Results on ten compounds are retold here after PubChem BioAssay (NCATS).

Results filed as inconclusive are left out. Activity calls are given as the source filed them. Unless noted, how the calls were made is not given here.

Test [1] can be described thus: qHTS Assay for Identifying Gametocytocidal Compounds (AID 743244; active means well fitted curve in the direction sought with a large enough effect; an effect the other way counts as inactive or inconclusive; further: potency means the concentration at half of the fitted maximal effect;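 on max response: on the % scale 0 is the no-effect control and ±100 the full control effect; actives lower the fluorescent signal which means gametocytes are killed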). Particulars: P. falciparum 3D7 stage III-V gametocytes, alamarBlue, 72 h; max response: stronger effect = lower value. In outline: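 P. falciparum 3D7 stage III–V gametocytes (20,000 cells/well) were exposed to compounds for 72 h at 37 °C, 5% CO2. AlamarBlue was then added for 24 h; decreased resorufin fluorescence (Ex 525/Em 598 nm) indicated loss of viability.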
On the technique in general: In qHTS, concentration-response curves come from the screen itself.

The nature of test [2]: qHTS profiling for inhibitors of Plasmodium falciparum (3D7) proliferation (AID 743322).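 Further: infected erythrocytes exposed to compound for 72 h before lysis; 100% = DMSO vehicle wells and 0% = 0.29 µM artemisinin.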 As to conditions: P. falciparum 3D7 proliferation; at 28.7 µM (top of the series). The gist of the method:
(§1)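 Parasite DNA was quantified by SYBR Green I fluorescence (ex 485, em 535 nm) after overnight lysis in saponin/Triton buffer at room temperature. Cultures at 0.3% parasitemia and 2.5% hematocrit were first exposed to compound for 72 h at 37 C; signals were normalised to artemisinin (0.29 uM) and vehicle wells.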

Test [3] can be described thus: qHTS profiling for inhibitors of Plasmodium falciparum (DD2) proliferation (AID 743323). As to conditions: lower = more inhibition; at 28.7 µM (top of the series). In outline: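 Parasite proliferation measured via DNA-dye fluorescence, as uninfected erythrocytes lack DNA. Cultures at 0.3% parasitemia and 2.5% hematocrit incubated 72 h with compound; signal scaled between vehicle and 0.29 uM artemisinin wells.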

A short description of test [4]: qHTS profiling for inhibitors of Plasmodium falciparum (HB3) proliferation (AID 743324; active means well fitted curve in the direction sought with a large enough effect; an effect the other way counts as inactive or inconclusive;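 further: 100% = DMSO vehicle wells and 0% = artemisinin-treated control wells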). Particulars: Plasmodium falciparum HB3 blood-stage proliferation; at 28.7 µM (top of the series). In outline:
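SYBR Green fluorescence (485 ex/535 em) of lysed cultures, incubated overnight at room temperature in the dark, quantifies parasite DNA. Infected erythrocytes at 0.3% parasitemia and 2.5% hematocrit were exposed 72 h; values normalized to DMSO and 0.29 uM artemisinin controls.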

The nature of test [5]: qHTS profiling of the MIPE4 collection as inhibitors of Plasmodium falciparum (3D7) proliferation (AID 743344). As to conditions: P. falciparum 3D7 in erythrocytes, SYBR Green DNA fluorescence, 72 h; at 28.5 µM (top of the series) unless noted. The gist of the method:
as §1

A short description of test [6]: qHTS profiling of the MIPE4 collection as inhibitors of Plasmodium falciparum (DD2) proliferation (AID 743345). As to conditions: P. falciparum Dd2 in erythrocytes, SYBR Green DNA, 72 h; at 28.5 µM (top of the series) unless noted. In outline: as §1
Test [7] is described as follows: qHTS profiling of the MIPE4 collection as inhibitors of Plasmodium falciparum (DD2) proliferation (Rep 2) (AID 743346). Particulars: P. falciparum Dd2 in erythrocytes, SYBR Green DNA, 72 h; at 28.5 µM (top of the series) unless noted. The gist of the method: as §1
The nature of test [8]: High-throughput drug toxicity screening in the BPDCN cell line Gen2.2 (AID 1224824).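 Further: cells exposed to compounds for 48 h before reading.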 Particulars: Gen2.2 BPDCN cells; at 45.8 µM (top of the series) unless noted. In outline: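 Seed 500 exponentially growing Gen2.2 cells/well; add compounds by pin tool; incubate 48 h, 37 °C, 5% CO2; add CellTiter-Glo, 15 min RT; read luminescence. % activity vs DMSO (100%) and bortezomib (0%).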

Test [9] in a line: High-throughput drug toxicity screening in the BPDCN cell line Cal-1 (AID 1224825). As to conditions: Cal-1 BPDCN cell viability, qHTS; at 45.8 µM (top of the series) unless noted. The gist of the method: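 Viability of the BPDCN line Cal-1 is measured as ATP-based luminescence (CellTiter-Glo) following 48 h incubation with compounds. Percent activity uses DMSO-treated wells as 100% and 9.2 uM bortezomib as 0%.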

A short description of test [10]: qHTS assay for measurement of the activity of small molecule inhibitors on Zika virus induced Caspase-3 activity in human iPSC derived neural progenitor cells (hNPCs) (AID 1224857; active means well fitted curve in the direction sought with a large enough effect; an effect the other way counts as inactive or inconclusive; further: % of control where 0% means no effect; nearly all actives have a fitted effect of over 65% in size). Particulars: hNPCs ZIKV-induced caspase-3/7, Caspase-Glo luminescence, 6 h; series mostly up to 45.7 µM. The gist of the method:
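hNPCs seeded 350 cells/well, cultured 16–20 h; compounds added 1 h before ZIKV (2 FFU/cell), 37 C 6 h. Caspase-Glo 3/7 luminescence after 30 min RT; % inhibition from induction scaled to uninfected (0%) and infected (100%) wells.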

Test [11] is described as follows: qHTS assay for measurement of the activity of small molecule inhibitors on Zika virus induced Caspase-3 activity in human astrocytoma cells (AID 1224859; active means well fitted curve in the direction sought with a large enough effect; an effect the other way counts as inactive or inconclusive;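 further: plate controls were ZIKV-infected untreated cells for no effect and uninfected cells for full effect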). Particulars: SNB-19 ZIKV-induced caspase-3/7, luminescence, 6 h; series mostly up to 45.7 µM. The gist of the method: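 Luminescence read-out (Caspase-Glo 3/7, 30 min RT) of caspase activity in SNB-19 cells infected 6 h with ZIKV, 2 FFU/cell, after 1 h compound pretreatment; % inhibition from induction normalised to uninfected (0%) and infected (100%) wells.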

Test [12] can be described thus: qHTS profiling of the MIPE4 collection as inhibitors of Plasmodium falciparum (HB3) proliferation (AID 743347).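 Further: plate controls were DMSO vehicle wells for no effect and artemisinin wells for full effect.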 Particulars: P. falciparum HB3 in erythrocytes, SYBR Green DNA, 72 h; at 28.5 µM (top of the series) unless noted. The gist of the method: as §1

Consider `Clc1ccc2ncc(-c3cccc(NC4CNC4)n3)n2c1`, for which, in test [1], the max response is -0.805% (inactive). For the same compound, the remaining parasite growth % (stronger effect = lower value) in [2] came to 5.93%. For the same compound, the activity, percent of control in test [3] turned out to be 12%. Further, the remaining proliferation (% of control), lower = more inhibition in test [4] is 6.95%. In addition, the parasite growth, % of DMSO control in test [5] came to 10.6%. The parasite growth remaining, % of DMSO control (lower = more inhibition) in [6] was determined as 24.5%. In test [7], this compound returned a parasite growth, % of control (lower = inhibition) of 24.4%. This compound also came in with a cell viability, % of control (lower = more cytotoxic) in test [8] of 15.7%. This compound also gave a viability (% of control) in test [9] of 4.56%. The Potency result in test [10] and in test [11] was “inactive” in each case.

For the compound `CN(C)CCCN=c1c2ccccc2n(C)c2[nH]c(=O)n(C)c(=O)c12`, the Potency in [1] was 14.8 µM (active). Besides, the remaining parasite growth % (stronger effect = lower value) in [2] was found to be 5.55%. In addition, the activity, percent of control in test [3] amounted to 15.1%. This compound displayed a remaining proliferation (% of control), lower = more inhibition in test [4] of 3.8%. Also, the parasite growth, % of DMSO control in test [5] stood at 5.98%. The parasite growth remaining, % of DMSO control (lower = more inhibition) in test [6] was found to be 10.8%. The compound further gave a parasite growth, % of control (lower = inhibition) in test [7] of 9.14%. The same compound came in with a cell viability, % of control (lower = more cytotoxic) in test [8] of 2.75%. Moreover, the viability (% of control) in test [9] was 4%. Moreover, the Potency entry in test [10] and in test [11] was “inactive” each time.

`COc1ccc(C=Cc2cc(OC)c(OC)c(OC)c2)cc1O`: in [1], the max response is 18.2% (inactive). Moreover, the remaining parasite growth % (stronger effect = lower value) in [2] came out at 92%. For the same compound, the activity, percent of control in [3] is 104%. Further, the remaining proliferation (% of control), lower = more inhibition in [4] came out at 84.7%. In test [5], this compound had a parasite growth, % of DMSO control of 36%. This compound also yielded a parasite growth remaining, % of DMSO control (lower = more inhibition) in test [6] of 21.1%. Also, the parasite growth, % of control (lower = inhibition) in test [7] was 44%. Moreover, the cell viability, % of control (lower = more cytotoxic) in test [8] is 10.8%. In addition, the viability (% of control) in test [9] was determined as 8.52%. Further, the Potency entry in [10] and in test [11] was “inactive” each time.

`Clc1cccc(-n2nnnc2NCc2ccccc2Oc2ccccn2)c1Cl`: in test [8], the cell viability, % of control (lower = more cytotoxic) came out at 100%. Further, the viability (% of control) in test [9] was 100%. Besides, the Potency result in [10] and in test [11] was “inactive” each time.

As to `CC(=O)c1c(C)c2cnc(Nc3ccc(N4CCNCC4)cn3)nc2n(C2CCCC2)c1=O`, in [1], the Potency is 7.43 µM (active). Moreover, the remaining parasite growth % (stronger effect = lower value) in [2] was 0.348%. In addition, the activity, percent of control in [3] turned out to be 4.74%. Moreover, in [4], the remaining proliferation (% of control), lower = more inhibition worked out at 0.446%. Moreover, in [5], the parasite growth, % of DMSO control turned out to be 5.54%. The same compound returned a parasite growth remaining, % of DMSO control (lower = more inhibition) in test [6] of 6.84%. Moreover, the parasite growth, % of control (lower = inhibition) in test [7] came out at 9.82%. Further, in test [12], the growth, % of control stood at 2.45%. The compound also came in with a cell viability, % of control (lower = more cytotoxic) in test [8] of 8.1%. This compound had a viability (% of control) in test [9] of 3.89%. Further, the Potency entry in test [10] and in test [11] was “inactive” in each case.

As to `CC(C)=CCCC(C)=CCCC(C)=CCSc1ccccc1C(=O)O`, the max response in test [1] is 2.41% (inactive). Besides, the remaining parasite growth % (stronger effect = lower value) in test [2] is 101%. In addition, the activity, percent of control in test [3] is 118%. Besides, the remaining proliferation (% of control), lower = more inhibition in test [4] turned out to be 92%. In addition, the parasite growth, % of DMSO control in [5] worked out at 22.6%. This compound also returned a parasite growth remaining, % of DMSO control (lower = more inhibition) in [6] of 25.3%. Besides, in [7], the parasite growth, % of control (lower = inhibition) came to 33.1%. For the same compound, the cell viability, % of control (lower = more cytotoxic) in [8] is 9.26%. Further, the viability (% of control) in test [9] worked out at 19%. Moreover, the Potency result in test [10] and in test [11] was “inactive” in each case.

With `Cc1ccc(-c2ncn(-c3ccc(Nc4nccc(-c5cccc(N6CCOCC6)c5)n4)cc3)n2)cn1`, the Potency in test [1] is 11.8 µM (active). For the same compound, the remaining parasite growth % (stronger effect = lower value) in test [2] was 3.9%. Besides, the activity, percent of control in test [3] stood at 4.15%. For the same compound, the remaining proliferation (% of control), lower = more inhibition in test [4] was found to be 5.18%. The compound also registered a parasite growth, % of DMSO control in [5] of 5.55%. The compound further came in with a parasite growth remaining, % of DMSO control (lower = more inhibition) in test [6] of 6.69%. Also, the growth, % of control in [12] was found to be 8.45%. The cell viability, % of control (lower = more cytotoxic) in [8] was found to be 5.12%. For the same compound, the viability (% of control) in [9] came out at 3.62%. The Potency result in test [10] and in [11] was “inactive” throughout.

As for `COc1cc2c(Oc3ccc4[nH]c(C)cc4c3F)ncnc2cc1OCCCN1CCCC1`, the Potency in test [1] was 18.7 µM (active). Also, the remaining parasite growth % (stronger effect = lower value) in test [2] was -0.853%. For the same compound, in test [3], the activity, percent of control stood at 1.27%. In test [4], this compound registered a remaining proliferation (% of control), lower = more inhibition of 0.351%. The same compound registered a parasite growth, % of DMSO control in test [5] of 6.49%. In test [6], this compound had a parasite growth remaining, % of DMSO control (lower = more inhibition) of 8.16%. In test [8], this compound had a cell viability, % of control (lower = more cytotoxic) of 7.59%. This compound also returned a viability (% of control) in test [9] of 6.46%. Also, the Potency entry in test [10] and in test [11] was “inactive” in each case.

As for `COc1ccc2c(c1)CC[C@@H](CN(C)CC(=O)O)[C@H]2c1ccccc1`, in test [1], the max response was 4.46% (inactive). Also, in [2], the remaining parasite growth % (stronger effect = lower value) came to 101%. Besides, in [3], the activity, percent of control worked out at 98.6%. In test [5], the parasite growth, % of DMSO control was 31.6%. Besides, the parasite growth remaining, % of DMSO control (lower = more inhibition) in test [6] was found to be 35.4%. The compound further displayed a cell viability, % of control (lower = more cytotoxic) in [8] of 39.9%. In test [9], the viability (% of control) is 21.4%. Besides, the Potency result in test [10] and in test [11] was “inactive” each time.

Take `COc1cc(C(=O)NS(=O)(=O)c2ccccc2C)ccc1Cc1cn(C)c2ccc(NC(=O)OC3CCCC3)cc12`: the max response in test [1] was 2.7% (inactive). The same compound yielded a parasite growth, % of DMSO control in test [5] of 5.96%. The compound also yielded a parasite growth remaining, % of DMSO control (lower = more inhibition) in test [6] of 7.78%. The same compound had a parasite growth, % of control (lower = inhibition) in [7] of 16.7%. In [12], this compound came in with a growth, % of control of 7.01%. The cell viability, % of control (lower = more cytotoxic) in [8] stood at 13%. The compound further displayed a viability (% of control) in [9] of 4.45%. The Potency result in [10] and in test [11] was “inactive” throughout.
